In PubChem BioAssay (NCI):
This is part of a sample that, as a whole, favours compounds with a hit. Of some 83,000 tested, about 20% had one in any assay.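 Negative percent growth values reflect cell death: -40 means 40% of the cells present at the start died, and -100 means all died.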 Activity calls are given as the source filed them. How the source made its calls: active means growth percent below 10; inactive means the rest.

Assays:
Assay in all cases: NCI-60 one-dose screen, 48 h (100 = growth as untreated, 0 = no growth, -100 = all killed)
Conditions in all cases: 10 µM unless noted
SR leukemia = system: SR leukemia
RPMI-8226 leukemia = system: RPMI-8226 leukemia
OVCAR-8 ovarian = system: OVCAR-8 ovarian
OVCAR-5 ovarian = system: OVCAR-5 ovarian
OVCAR-4 ovarian = system: OVCAR-4 ovarian
SK-OV-3 ovarian = system: SK-OV-3 ovarian
IGROV1 ovarian = system: IGROV1 ovarian
OVCAR-3 ovarian = system: OVCAR-3 ovarian
HS 578T breast = system: HS 578T breast
NCI/ADR-RES ovarian = system: NCI/ADR-RES ovarian

Measured: growth

COC(CC(F)F)c1cn(S(=O)(=O)c2ccc(C)cc2)c2ccccc12 (stereo not given)
active: OVCAR-3 ovarian 7.08%
inactive: SR leukemia 12.2% | RPMI-8226 leukemia 32.1% | OVCAR-8 ovarian 58.5% | OVCAR-5 ovarian 33.3% | OVCAR-4 ovarian 65.5% | SK-OV-3 ovarian 18.1% | IGROV1 ovarian 35.8% | HS 578T breast 32.5% | NCI/ADR-RES ovarian 36.3%

COc1cc2c(cc1OC)C(C)N(S(N)(=O)=O)CC2 (stereo not given)
inactive: SR leukemia 82.3% | RPMI-8226 leukemia 96.4% | OVCAR-8 ovarian 97% | OVCAR-5 ovarian 82.6% | OVCAR-4 ovarian 105% | SK-OV-3 ovarian 103% | IGROV1 ovarian 97.9% | OVCAR-3 ovarian 99.2% | HS 578T breast 105% | NCI/ADR-RES ovarian 96.9%

COc1ccc(NC(=O)c2sc3nc(C)c(C(=O)/C=C/c4ccccc4)cc3c2N)cc1
active: RPMI-8226 leukemia -24.4% | OVCAR-8 ovarian 8.59% | OVCAR-3 ovarian 0.065%
inactive: SR leukemia 14.7% | OVCAR-5 ovarian 63.5% | OVCAR-4 ovarian 52.3% | SK-OV-3 ovarian 103% | IGROV1 ovarian 17% | HS 578T breast 34% | NCI/ADR-RES ovarian 15.5%

COc1ccc(C2=C(Nc3ccc(C(=O)Nc4ccccc4)cc3)C(=O)N(C)C2=O)cc1
inactive: SR leukemia 66.6% | RPMI-8226 leukemia 82.1% | OVCAR-8 ovarian 91.5% | OVCAR-5 ovarian 100% | OVCAR-4 ovarian 97.4% | SK-OV-3 ovarian 74.9% | IGROV1 ovarian 97.7% | OVCAR-3 ovarian 109% | HS 578T breast 110% | NCI/ADR-RES ovarian 87%

CN(C)CCNC(=O)c1cc2c3cc(Cl)ccc3[nH]c2c2ncccc12
active: SR leukemia -17.6% | RPMI-8226 leukemia -11% | OVCAR-3 ovarian 0.195%
inactive: OVCAR-8 ovarian 19% | OVCAR-5 ovarian 32.7% | OVCAR-4 ovarian 34.1% | SK-OV-3 ovarian 46.1% | IGROV1 ovarian 20.9% | HS 578T breast 24.2% | NCI/ADR-RES ovarian 25.3%

COc1ccc2c(c1)c(-c1nc(-c3c[nH]c4ccncc34)cs1)cn2C
inactive: SK-OV-3 ovarian 106%
active: SR leukemia -26% | RPMI-8226 leukemia -36.7% | OVCAR-8 ovarian -52.2% | OVCAR-5 ovarian -72.9% | OVCAR-4 ovarian -71.4% | IGROV1 ovarian -83.8% | OVCAR-3 ovarian -90.5% | HS 578T breast -48.3% | NCI/ADR-RES ovarian -52.8%

CCCCCCCCCc1ccc(OCCOCCOCCOCCOCCOCCOCCOCCOCCO)cc1
inactive: OVCAR-5 ovarian 48.3% | OVCAR-4 ovarian 22.4% | SK-OV-3 ovarian 110% | IGROV1 ovarian 24.4%
active: SR leukemia -2.84% | RPMI-8226 leukemia -12.1% | OVCAR-8 ovarian 9.01% | OVCAR-3 ovarian 2.54% | HS 578T breast 8.85% | NCI/ADR-RES ovarian 1.74%

CC(C)=CC(=O)OCC(=O)O[C@@H]1C[C@]2(C(C)C)O[C@@]1(C)[C@@H]1CC[C@@H](C)[C@H]1[C@@H]2OC(=O)/C=C/c1ccccc1
inactive: SR leukemia 69.2% | RPMI-8226 leukemia 56% | OVCAR-8 ovarian 35.9% | OVCAR-5 ovarian 103% | OVCAR-4 ovarian 96.5% | SK-OV-3 ovarian 91.7% | IGROV1 ovarian 108% | OVCAR-3 ovarian 96.5% | NCI/ADR-RES ovarian 30.6%
active: HS 578T breast -0.351%

CNC(=O)c1ccccc1Oc1nc(Nc2cc(OC)c(OC)c(OC)c2)ncc1Br
inactive: SR leukemia 42.9% | RPMI-8226 leukemia 73.1% | OVCAR-8 ovarian 72.2% | OVCAR-5 ovarian 71.2% | OVCAR-4 ovarian 49.5% | SK-OV-3 ovarian 70.1% | IGROV1 ovarian 46.8% | OVCAR-3 ovarian 66% | HS 578T breast 69.2% | NCI/ADR-RES ovarian 66.8%

CCOC(=O)C1=C(c2ccccc2)N=C2SC=C(c3ccc(Cl)cc3)N2C1c1ccc(Cl)cc1 (stereo not given)
inactive: SR leukemia 75.7% | RPMI-8226 leukemia 65.9% | OVCAR-8 ovarian 78.6% | OVCAR-5 ovarian 96.9% | OVCAR-4 ovarian 48.7% | SK-OV-3 ovarian 86.5% | IGROV1 ovarian 72.3% | OVCAR-3 ovarian 65.8% | HS 578T breast 85.2% | NCI/ADR-RES ovarian 92.3%

CCOC(=O)C#Cc1c(C(=O)OCC)nnn1Cc1ccc([N+](=O)[O-])cc1
inactive: RPMI-8226 leukemia 11.4% | OVCAR-8 ovarian 63.3% | OVCAR-5 ovarian 97.3% | OVCAR-4 ovarian 51.2% | SK-OV-3 ovarian 105% | IGROV1 ovarian 89.6% | HS 578T breast 91.2% | NCI/ADR-RES ovarian 96.3%
active: SR leukemia -10.7% | OVCAR-3 ovarian 7.55%

COc1c(B(O)O)cccc1-c1cc(C)c2c(ccc3[nH]ncc32)n1
active: HS 578T breast 8.78%
inactive: SR leukemia 27.5% | RPMI-8226 leukemia 68.7% | OVCAR-8 ovarian 64.1% | OVCAR-5 ovarian 72.1% | OVCAR-4 ovarian 122% | SK-OV-3 ovarian 59.3% | IGROV1 ovarian 59.1% | OVCAR-3 ovarian 113% | NCI/ADR-RES ovarian 83.3%

NC(=O)c1c(NC(=O)c2ccc3ccccc3c2)sc2c1CCC(=O)C2
active: SR leukemia 8.41% | RPMI-8226 leukemia -12.1% | OVCAR-4 ovarian 5.13%
inactive: OVCAR-8 ovarian 46.1% | OVCAR-5 ovarian 74.7% | SK-OV-3 ovarian 104% | IGROV1 ovarian 42.7% | OVCAR-3 ovarian 23% | HS 578T breast 49.6% | NCI/ADR-RES ovarian 85.3%

Cc1ccc(C)n1-c1ccccc1-n1c(C)ccc1C
inactive: SR leukemia 93.2% | RPMI-8226 leukemia 148% | OVCAR-8 ovarian 102% | OVCAR-5 ovarian 118% | OVCAR-4 ovarian 105% | SK-OV-3 ovarian 109% | IGROV1 ovarian 92.9% | OVCAR-3 ovarian 120% | HS 578T breast 117% | NCI/ADR-RES ovarian 116%

Cc1cc(C)c2c(c1)N(C)c1ncnc(-n3cnc4cc(C)ccc43)c1CC2C (stereo not given)
inactive: OVCAR-8 ovarian 17.1% | OVCAR-5 ovarian 76.6% | OVCAR-4 ovarian 61.5% | IGROV1 ovarian 44.7% | HS 578T breast 25.1% | NCI/ADR-RES ovarian 14.6%
active: SR leukemia 4.51% | RPMI-8226 leukemia 9.87% | SK-OV-3 ovarian 3.2% | OVCAR-3 ovarian 8.19%

O=C1/C=C/[C@@H](O)[C@@H]2C[C@@H](O)C[C@H]2/C=C/CCC[C@H](CCc2ccccc2)O1
active: SR leukemia 9.67% | OVCAR-3 ovarian -42.1% | NCI/ADR-RES ovarian 5.65%
inactive: RPMI-8226 leukemia 10.7% | OVCAR-8 ovarian 14.4% | OVCAR-5 ovarian 19.8% | OVCAR-4 ovarian 24.9% | SK-OV-3 ovarian 28.2% | IGROV1 ovarian 14.7% | HS 578T breast 47.8%

O=C1c2ccccc2-c2c1c1c(=O)[nH]c3ccccc3c1n2Cc1ccccc1
active: HS 578T breast -15%
inactive: SR leukemia 55.4% | RPMI-8226 leukemia 80.3% | OVCAR-8 ovarian 63.2% | OVCAR-5 ovarian 56.5% | OVCAR-4 ovarian 35% | SK-OV-3 ovarian 76.3% | IGROV1 ovarian 71.5% | OVCAR-3 ovarian 77.2% | NCI/ADR-RES ovarian 67.9%

CN1CCN(c2cc(Nc3cc(C4CC4)[nH]n3)nc(Nc3ccc(CC(=O)NCc4cccc(F)c4)cc3)n2)CC1
inactive: SR leukemia 30.3% | RPMI-8226 leukemia 54.3% | OVCAR-8 ovarian 40.7% | OVCAR-5 ovarian 11% | OVCAR-4 ovarian 43.9% | SK-OV-3 ovarian 24% | OVCAR-3 ovarian 41.7% | NCI/ADR-RES ovarian 94.4%
active: IGROV1 ovarian -13.8% | HS 578T breast -6.93%

O=C1/C(=C/c2ccccc2Br)COc2ccc(O)cc21
inactive: SR leukemia 10.3% | OVCAR-8 ovarian 55.5% | OVCAR-5 ovarian 91.9% | OVCAR-4 ovarian 77.8% | SK-OV-3 ovarian 128% | IGROV1 ovarian 78.6% | OVCAR-3 ovarian 54.5% | HS 578T breast 70.5% | NCI/ADR-RES ovarian 46.9%
active: RPMI-8226 leukemia 1.71%

CN(C)CC(C)(C)C(=O)/C=C/c1ccccc1
active: SR leukemia -16.5% [25 µM] | RPMI-8226 leukemia -23.4% [25 µM] | OVCAR-8 ovarian -47.1% [25 µM] | OVCAR-5 ovarian -12% [25 µM] | OVCAR-4 ovarian -19.5% [25 µM] | SK-OV-3 ovarian -20.1% [25 µM] | IGROV1 ovarian -16.7% [25 µM] | OVCAR-3 ovarian -18.5% [25 µM] | HS 578T breast -2.87% [25 µM] | NCI/ADR-RES ovarian -9% [25 µM]

Nc1c(C(=O)Nc2ccccc2F)sc2nc3c(cc12)CCCC3
active: OVCAR-3 ovarian 4.6%
inactive: SR leukemia 13.3% | RPMI-8226 leukemia 28% | OVCAR-8 ovarian 40.7% | OVCAR-5 ovarian 74.7% | OVCAR-4 ovarian 54% | SK-OV-3 ovarian 26.6% | IGROV1 ovarian 58.9% | HS 578T breast 48.9% | NCI/ADR-RES ovarian 24.7%

CC1CCN(CCOc2ccc(CNc3ccc4nc(CCC5CCCCC5)[nH]c4c3)cc2)CC1
active: RPMI-8226 leukemia -15.7%
inactive: SR leukemia 14.4% | OVCAR-8 ovarian 43.1% | OVCAR-5 ovarian 59.9% | OVCAR-4 ovarian 50.4% | SK-OV-3 ovarian 80.4% | IGROV1 ovarian 43.1% | OVCAR-3 ovarian 66.3% | HS 578T breast 27.5% | NCI/ADR-RES ovarian 51%

COc1ccc(C2=Nc3c(N)nc(N)nc3NC(c3cccc(Nc4ccnc5cc(C(F)(F)F)ccc45)c3)C2)cc1 (stereo not given)
inactive: RPMI-8226 leukemia 18.2% | OVCAR-8 ovarian 75.6% | OVCAR-5 ovarian 116% | OVCAR-4 ovarian 68.9% | SK-OV-3 ovarian 84% | IGROV1 ovarian 72.1% | OVCAR-3 ovarian 66.4% | HS 578T breast 66.3% | NCI/ADR-RES ovarian 87.6%
active: SR leukemia -3.78%

COc1cc(OCc2cccc(Br)c2C)cc(OC)c1C=O
inactive: SR leukemia 82.6% | RPMI-8226 leukemia 52.8% | OVCAR-8 ovarian 89.9% | OVCAR-5 ovarian 55.5% | OVCAR-4 ovarian 67.7% | SK-OV-3 ovarian 94.8% | IGROV1 ovarian 61.8% | OVCAR-3 ovarian 87.1% | HS 578T breast 89.1% | NCI/ADR-RES ovarian 89.7%

CS(=O)(=O)Nc1cc(-c2ccc3ncnc(Nc4ccc5c(cnn5Cc5cccc(F)c5)c4)c3c2)cnc1Cl
active: SR leukemia 4.76% | RPMI-8226 leukemia -24.4% | OVCAR-5 ovarian 7.19% | SK-OV-3 ovarian -17.7% | IGROV1 ovarian -51.2% | OVCAR-3 ovarian -5.45% | HS 578T breast -14.8%
inactive: OVCAR-8 ovarian 28.1% | OVCAR-4 ovarian 26.4% | NCI/ADR-RES ovarian 78.2%

COc1ccccc1CNc1c2ccccc2nc2ccccc12
inactive: OVCAR-8 ovarian 31.9% | OVCAR-5 ovarian 49.8% | OVCAR-4 ovarian 42.2% | SK-OV-3 ovarian 61.4% | IGROV1 ovarian 26.3% | OVCAR-3 ovarian 54.3% | HS 578T breast 62% | NCI/ADR-RES ovarian 34.8%
active: SR leukemia 9.9% | RPMI-8226 leukemia 8.12%
